Compound activity as filed in PubChem BioAssay.
Only some compounds are listed: those with a hit (about 2.7% of all), similar ones and a draw of the others.
GLP1R ag = qHTS of GLP-1 Receptor Agonists; actives 0.007% (n = 380,000); Glucagon-like peptide 1 receptor (Homo sapiens), P43220; AID 624172, 2012; Potency, µM (titrated, usually from 45.6 µM), without a hit: top-dose activation, usual class: activators; HEK293 GLP-1R CRE-luciferase, luminescence, 4-6 h; cells express a hypersensitive GLP-1R form; also: % of control where 0% means no effect
TrxR1 substrate = qHTS Assay for Substrates of Mammalian Selenoprotein Thioredoxin Reductase 1 (TrxR1): qHTS. Potency, µM (highest dose often 114 µM), without a hit: at the top dose activity change, negative = substrate turnover. actives 0.01% (n = 390,000). purified TrxR1 substrate turnover, NADPH consumption readout. AID 588456, 2011. Thioredoxin reductase 1, cytoplasmic (Rattus norvegicus), O89049; also: % is scaled to controls: 0 for no effect and ±100 for the full control effect; nearly all actives have a fitted effect of over 50% in size
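Rat TrxR1, dispensed at 90 nM, was prereduced with 400 uM NADPH (final) for 5 min at ~22 deg C, then incubated with compound 15 min before 400 uM selenite. A first-read NADPH fluorescence drop versus no-compound background flagged substrates.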
IDH1 R132H inh = qHTS for Inhibitors of mutant isocitrate dehydrogenase 1 (IDH1): qHTS. IDH1-R132H enzyme, NADPH consumption, diaphorase/resazurin fluorescence. Potency, µM (highest dose often 76.6 µM), for inactives: top-dose activity change, negative = inhibition, actives largely listed as inhibitors. actives 0.093% (n = 390,000). AID 602179, 2012; also: % is scaled to controls: 0 for no effect and ±100 for the full control effect; nearly all actives have a fitted effect of over 65% in size
Target sequence (O75874 whole entry R132H, stated change not applied): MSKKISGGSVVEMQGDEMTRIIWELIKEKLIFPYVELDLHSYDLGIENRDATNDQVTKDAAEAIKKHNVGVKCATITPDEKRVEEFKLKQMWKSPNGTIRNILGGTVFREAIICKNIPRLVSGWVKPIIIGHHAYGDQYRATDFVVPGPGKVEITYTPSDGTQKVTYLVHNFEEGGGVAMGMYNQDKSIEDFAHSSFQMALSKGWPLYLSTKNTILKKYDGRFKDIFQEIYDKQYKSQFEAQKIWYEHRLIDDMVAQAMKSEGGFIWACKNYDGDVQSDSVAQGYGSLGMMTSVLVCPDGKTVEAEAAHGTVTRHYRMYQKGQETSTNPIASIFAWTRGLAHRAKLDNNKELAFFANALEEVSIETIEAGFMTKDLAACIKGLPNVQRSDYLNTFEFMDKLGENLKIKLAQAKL
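IDH1-R132H (0.5 ug/mL dispensed) in pH 7.5 Tris buffer was preincubated 30 min with compound, then given a substrate mix of 0.016 mM NADPH and 2 mM alpha-KG for 80 min at room temperature; remaining NADPH was read by diaphorase/resazurin fluorescence.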
GLP-1R inv ag = qHTS of GLP-1 Receptor Inverse Agonists (Inhibition Mode). AID 624417, 2012. Potency, µM (titrated, usually from 38.3 µM), for inactives: at the top dose activity change, negative = inhibition, most hits filed as inhibitors. actives 1.6% (n = 410,000). HEK293 GLP-1R CRE-luciferase, luminescence, 24 h; GLP-1R form is constitutively active; also: % is scaled to controls: 0 for no effect and ±100 for the full control effect; nearly all actives have a fitted effect of over 55% in size
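HEK293 cells stably co-expressing constitutively active GLP-1R and a cAMP-responsive luciferase reporter were seeded in DMEM with 10% Nu serum, given compounds after 12 h, and incubated 24 h at 37 deg C. Luminescence was then read.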
HEK293 tox = qHTS of GLP-1 Receptor Inverse Agonists: Cytotox Screen; HEK293 cAMP-luciferase reporter cells, luminescence, 24 h; Potency, µM (doses to about 38.3 µM), for inactives: at the highest dose activity change, negative = inhibition, hits mostly inhibitors; actives 0.13% (n = 410,000); AID 624418, 2012;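 also: loss of luciferase light is scored as toxicity; % is scaled to controls: 0 for no effect and ±100 for the full control effect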
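Seeding density was 200 cells/uL; after overnight-length (12 h) culture, 23 nL compounds went on for 24 h at 37 °C. Readout used a luciferase detection reagent, luminescence taken after 12 min at room temperature.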
TrxR1 inh = qHTS Assay for Inhibitors of Mammalian Selenoprotein Thioredoxin Reductase 1 (TrxR1): qHTS; Thioredoxin reductase 1, cytoplasmic (Rattus norvegicus), O89049; recombinant rTrxR1, NADPH fluorescence consumption, selenite substrate; Potency, µM (top dose mostly 114 µM), for inactives: at the top dose activity change, negative = inhibition, actives largely listed as inhibitors; actives 1% (n = 390,000); also: % is scaled to controls: 0 for no effect and ±100 for the full control effect; nearly all actives have a fitted effect of over 65% in size
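Rat TrxR1 (90 nM in the dispensed reagent) was pre-reduced with 400 uM NADPH for 5 min at room temperature, then incubated with compound for 15 min. After 400 uM selenite was added, NADPH fluorescence (Ex 340/Em 450 nm) was followed for 8 min.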
Numbers without * were called inactive; ? = inconclusive; · = no result given; [ ] = dose if it differs, or a comment. Calls follow the shape of the dose curve; as a rule, active = well fitted curve in the direction sought with a large enough effect; inconclusive = small, poorly fitted or top-dose-only effect, or another doubt; inactive = no such curve, though single readings can be large; an effect the other way counts as inactive or inconclusive. Potency is read from the fitted curve at half-maximal effect.

SMILES	GLP1R ag	TrxR1 substrate	IDH1 R132H inh	GLP-1R inv ag	HEK293 tox	TrxR1 inh
Cc1nc2ccccc2n1CCc1nc2c3ccccc3nc(SCC(=O)NCc3ccco3)n2n1	-1%	2%	5%	?	10µM*	-28%
S=C(Nc1ccccc1)Nc1ccc(Br)cn1	6%	7%	5%	?	3.5µM*	-43%
Cc1cc(Cl)ccc1NC(=O)CCS(=O)(=O)c1cc2c(cc1C)NC(=O)CO2	·	3%[57.1 µM]	11%	3%	5%	9%[57.1 µM]
Clc1ccc(-c2ccc(-c3nn4c(-c5ccco5)nnc4s3)o2)cc1	19%	6%	-1%	0%	7%	?
COc1ccccc1OCCn1cc(C(=O)c2ccco2)c2ccccc21	-6%	4%[57.1 µM]	-2%	13µM*	-14%	13%[57.1 µM]
Cc1ccc(NC(=O)c2cc3c([nH]c2=O)CC(C)(C)CC3=O)cc1	·	3%	·	·	·	37%[0.0914 µM]
CCN(CC)c1cc(C)c2cc(NC(=O)c3cccc(OC)c3)ccc2n1	0%	-4%	2%	10µM*	-27%	18%[2.29 µM]
c1nc(NCc2ccc3c(c2)OCO3)c2[nH]cnc2n1	·	1%	·	·	·	14%
O=c1c2ccccc2sc2nc(C3CCCCC3)n(Cc3ccco3)c(=O)c12	-1%	3%	-3%	0%	-10%	-4%
CCS(=O)(=O)c1c(Nc2ccc(F)c(Cl)c2)sc(C(=O)c2ccccc2)c1N	·	-7%	-2%	9%	18%	3%
Cc1ccc(Cl)cc1NC(=O)CSCc1cnn(-c2ccccc2)c1-n1cccc1	·	-5%	·	10µM*	-11%	3%
CCCN1CNc2c(c(=O)[nH]c(=S)n2CCc2c(Cl)cccc2Cl)C1	·	-1%	·	·	·	-10%
O=C(CC(O)(CC(=O)OCc1ccccc1)C(=O)OCc1ccccc1)OCc1ccccc1	9%	0%	6%	8.9µM*	-1%	24%
CN(C)c1ccc(C(CNS(=O)(=O)c2ccc(Cl)cc2)N2CCCC2)cc1 (stereo unspecified)	·	-2%[57.1 µM]	16%	12%	21%	7%[57.1 µM]
COc1ccc(NC(=O)CN2C(=O)C(c3ccccc3)=NC23CCC(C)CC3)cc1Cl (stereo unspecified)	·	-3%	·	?	-5%	25%
CCOc1ccc(C(=O)OC(C)C(=O)N2CCN(Cc3ccccc3)CC2)cc1 (stereo unspecified)	6%	8%[57.1 µM]	8%	?	0%	14%[57.1 µM]
CCOC(=O)c1c(C)c(-c2ccccc2)n(CC(=O)Nc2ccc(OCC)cc2)c1C	1%	7%	-1%	7%	-8%	28%
COCC1CCCN(C(=O)c2ccc3oc(Cc4ccc(Cl)cc4)nc3c2)C1 (stereo unspecified)	4%	1%	-9%	10µM*	-16%	12%
CC(Oc1ccccc1Cl)C(=O)Nc1ccc(S(=O)(=O)N2CCN(C)CC2)cc1 (stereo unspecified)	-1%	-2%	8%	-15%	-13%	20µM*
Cc1ccc(SCC(=O)N2c3ccccc3Sc3ccccc32)cc1	2%	-9%	6%	7.9µM*	22%	?
C=CCN1c2ccccc2C(=O)CS1(=O)=O	7%	13%[57.1 µM]	-9%	5%	4%	11µM*
Cc1cccc(N(C(=O)CNC(=O)c2ccco2)C(C(=O)NC2CCCC2)c2ccncc2)c1C (stereo unspecified)	2%	1%[57.1 µM]	8%	-6%	-19%	16%[57.1 µM]
CCNc1nc(CN2CCOCC2)nc2sc3c(c12)CCC3	6%	19%[57.1 µM]	5%	-7%	22%	27%[57.1 µM]
Oc1ccc2ccccc2c1CNc1cnc2ccccc2c1	-1%	74%	14%	-21%	-2%	11µM*
CCOC(=O)Cn1c(=O)n(CC2CCCO2)c2nc(-c3ccccc3F)nc(C(N)=O)c21 (stereo unspecified)	19%	8%[57.1 µM]	6%	-1%	3%	15%[57.1 µM]
SMILES	GLP1R ag	TrxR1 substrate	IDH1 R132H inh	GLP-1R inv ag	HEK293 tox	TrxR1 inh
CCn1c(SCC(=O)N/N=C/C=C/c2ccco2)nc2ccccc21	1%	-9%	5%	6%	-3%	45µM*
CCOC(=O)C1=C(c2ccccc2)NC(N)=NC1c1ccc(OCc2ccc(C(=O)OC)cc2)cc1 (stereo unspecified)	8%	-3%	-6%	8.9µM*	?	26%
Nc1ncnc2c1nc(Cl)n2[C@@H]1O[C@H](CO)[C@@H](O)[C@@H]1O	·	24%	·	·	·	30%
O=C(c1cc(-c2cccc(Br)c2)nc2ccccc12)N1CCCC1	22%	0%	9%	10µM*	2%	-4%
O=C(c1ccc2c(=O)n3c(nc2c1)CCCCC3)N1CCN(c2ccc(F)cc2)CC1	18%	-3%	-3%	5µM*	4%	2%
CCN(CC)Cc1cc(O)c(CN(CC)CC)cc1O	-5%	7%	13%	13%	4%	10µM*
O=C(O)/C=C/C(=O)Nc1ccccc1-c1ccccc1NC(=O)/C=C/C(=O)O	2%	8%[57.1 µM]	15%	4%	-4%	?
CCOc1ccc(S(=O)(=O)NC2CCCCC2C)cc1 (stereo unspecified)	-3%	14%	10%	10µM*	4%	19%
O=C(Nc1sc2c(c1C(=O)Nc1ccccc1)CCC2)c1ccc(Br)cc1	·	3%	0%	7%	-7%	56µM*
CC(C)OC(=O)c1cc(C(=O)OC(C)C)cc([N+](=O)[O-])c1	2%[96 µM]	·	·	·	·	·
COc1cc(SC)ccc1C(=O)Nc1ncc(C)s1	-16%	-1%	6%	10µM*	-14%	-15%
O=[N+]([O-])C(=C1Nc2ccccc2N1)C(Cl)=C(Cl)Cl	3%	-6%	3%	9%	0%	11µM*
CC[N+]1(CC(=O)c2cccs2)CCCCC1	·	11%[0.0914 µM]	·	·	·	-15%
CC1(C)Cc2c(ccc3ccccc23)/C(=C/C(=O)N2CCCCC2)N1	-39%	19%[57.1 µM]	4%	?	?	35%[57.1 µM]
COc1cc(NC(=O)Cn2c(=O)ccc3cc(S(=O)(=O)N4CCCC4)ccc32)cc(OC)c1	-5%	-2%[57.1 µM]	-5%	4%	0%	17%[57.1 µM]
